From PubChem
Rows were chosen to be rich in hits. Some 1.7% of all compounds tested hit in one or more screens of this group.
GLP-1R agonist: agonists of human GLP-1 receptor; P43220; HEK293 GLP-1R CRE-luciferase, luminescence, 4-6 h; cells express a hypersensitive GLP-1R form; Potency, µM (top dose mostly 45.6 µM), usual class: activators; hit rate 0.007% among 380,000; AID 624172
Target sequence (P43220 whole entry, looked up): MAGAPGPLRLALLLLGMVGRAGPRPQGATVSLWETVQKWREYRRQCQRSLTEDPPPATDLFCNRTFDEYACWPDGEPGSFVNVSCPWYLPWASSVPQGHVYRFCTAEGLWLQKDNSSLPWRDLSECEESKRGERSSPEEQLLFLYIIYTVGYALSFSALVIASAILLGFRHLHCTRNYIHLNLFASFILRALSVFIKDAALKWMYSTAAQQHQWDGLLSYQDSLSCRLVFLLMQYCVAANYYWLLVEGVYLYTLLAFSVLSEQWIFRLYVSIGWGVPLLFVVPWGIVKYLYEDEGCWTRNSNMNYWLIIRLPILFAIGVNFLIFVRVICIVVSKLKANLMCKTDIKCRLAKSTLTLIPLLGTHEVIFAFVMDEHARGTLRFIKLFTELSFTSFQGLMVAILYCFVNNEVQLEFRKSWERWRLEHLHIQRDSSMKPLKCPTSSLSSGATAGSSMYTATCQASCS
GLP-1R inv ag: GLP-1 receptor (human) inverse agonism; P43220; HEK293 GLP-1R CRE-luciferase, luminescence, 24 h; GLP-1R form is constitutively active; Potency, µM (highest dose often 38.3 µM), actives largely listed as inhibitors; hit rate 1.6% among 410,000; note: nearly all actives have a fitted effect of over 55% in size
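Constitutively active GLP-1R drives a cAMP-responsive luciferase in stably transfected HEK293 cells; test compounds are added after overnight (12 h) attachment and left 24 hr, and signal loss in luminescence marks inhibition.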
GLP1R cytotox: cytotoxic in the GLP-1 receptor inverse agonist counter-screen. HEK293 cAMP-luciferase reporter cells, luminescence, 24 h. Potency, µM (series often up to 38.3 µM), most hits filed as inhibitors. hit rate 0.13% among 410,000;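 note: loss of luciferase light is scored as toxicity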
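MLSMR compounds, 24 hr on cells at 37 deg C/5% CO2; luminescence after luciferase reagent (12 min RT). Inhibition counted as the undesired cytotoxic outcome.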
PTHR1 agonist: PTHR1 (human) receptor agonism; HEK293 GP2 PTHR1 cells, GloSensor cAMP luminescence, 1 h; hit rate 0.075% among 410,000; Potency, µM (doses to about 115 µM), most hits filed as activators; Q03431; note: nearly all actives have a fitted effect of over 55% in size
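HEK-293-derived GP2 cells expressing PTHR1 and a GloSensor cAMP reporter, 3,000/well, plated overnight, given luciferin plus IBMX (each 0.5 mM as added) for 1 h at 37 °C, then compound for 1 h at 37 °C. Luminescence was read after 15 min at room temperature.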
A number is an active result; n = inactive; u = inconclusive; x = no result shown; ! = repeats disagree. Calls come from the whole dose curve; as a rule, active = well fitted curve in the direction sought with a large enough effect; inconclusive = small, poorly fitted or top-dose-only effect, or another doubt; inactive = no such curve, though single readings can be large; an effect the other way counts as inactive or inconclusive.

SMILES	GLP-1R agonist	GLP-1R inv ag	GLP1R cytotox	PTHR1 agonist
Cc1ccc(NC(=O)C2SC(=Nc3ccccc3)C(C(=O)Nc3ccc(Cl)cc3)=C2N)cc1 (stereo unspecified)	n	u	n	n
COc1cc(OC)cc(-c2c(-c3ccc(F)cc3)c3cc(-c4cnc(OC)nc4)ccc3n2C)c1	n	n	n	n
CCn1nc(NC(=O)C(C)(C)C)c2cc3cccc(C)c3nc21	n	10µM	n	n
COCCCNC(=O)c1cnc2sc(N3CCCCCC3)nn2c1=O	x	n	n	n
CCCCCCCNC1=CC(=O)CC(c2ccccc2)C1 (stereo unspecified)	n	11µM	n	n
O=C(Nc1cccc(C(F)(F)F)c1)c1ccc2c(c1)nnn2C1CCCC1	x	n	n	n
O=C(c1ccccc1)N1N=C(c2cccs2)CC1c1ccccc1O (stereo unspecified)	n	8.9µM	n	n
COC(=O)c1[nH]c2ccc(C)cc2c1NC(=O)CN1CCC(C)CC1	n	6.3µM	n	n
CC(C)(C)c1cc(C(=O)NNc2cc(C(F)(F)F)ccc2Cl)n(Cc2ccccc2)n1	n	4µM	n	n
CCC(=O)N1CCCc2cc(S(=O)(=O)N3CCC(C(=O)Nc4ccc(F)c(F)c4)CC3)ccc21	x	11µM	n	n
O=C(Nc1cccc(C(F)(F)F)c1)c1cc(-c2ccc3c(c2)OCCO3)on1	x	n	n	n
CCOc1ccc(CN2CCN(Cc3[nH]c4ccc(OC)cc4c3C)CC2CCO)cc1 (stereo unspecified)	n	13µM	n	n
OCCNCc1cc(Br)ccc1OCc1ccc(Cl)cc1Cl	n	6.3µM	u	n
CNC(=O)c1ccccc1Sc1ccc2c(/C=C/c3ccccn3)n[nH]c2c1	n	x	x	x
Oc1c(C(c2ccc(Cl)cc2)N2CCCC2)cc(Cl)c2cccnc12 (stereo unspecified)	n	5.6µM	u	n
Clc1cccc(-c2nc(-c3ccccn3)no2)c1	n	n	n	n
CC(=O)N1CCc2c(sc3c2c(=O)n(-c2cccc(Cl)c2)c(=O)n3Cc2ccc(F)cc2Cl)C1	x	n	n	n
Cc1ccc2[nH]cc(C(c3ccccc3)c3ccc(C)s3)c2c1 (stereo unspecified)	x	u	u	n
CCN(CC)CC#CCOC(c1ccccc1)c1ccccc1	n	5.6µM	n	n
CCOC(=O)c1oc2ccc(Br)cc2c1NC(=O)CN1CCN(C)CC1	10µM	8.9µM	n	n
CC1(C(=O)OCC(=O)N2c3ccccc3Sc3ccccc32)CC1(Cl)Cl (stereo unspecified)	n	11µM	n	n
O=C(Nc1nc2n(n1)C(c1ccccc1)C=C(c1ccccc1)N2)c1ccccc1 (stereo unspecified)	x	n	n	n
CNC1C(O)C(OC2C(N)CC(N)C(OC3OC(CN)=CCC3N)C2O)OCC1(C)O (stereo unspecified)	n	x	x	x
O=C1C=CC(=O)N1c1cccc(-c2ccccc2)c1	n	u	13µM	n
O=C1C=CC2(C=C1)O[C@H](Cc1ccccc1)[C@@H](Cc1ccccc1)O2	n	u	2µM	n
SMILES	GLP-1R agonist	GLP-1R inv ag	GLP1R cytotox	PTHR1 agonist
COc1cc(/C=C2/C(=O)c3cccc([N+](=O)[O-])c3C2=O)c(Br)cc1O	n	10µM	u	n
CCCCOc1ccc(S(=O)(=O)Nc2ccc(-c3ccc(N4CCCCC4)nn3)cc2)cc1	x	u	n	n
CC(NC(=O)Cn1c(=O)oc2cc(S(=O)(=O)NCc3ccccc3)ccc21)c1ccccc1 (stereo unspecified)	x	u	n	n
CCN(C(=O)C1CCC(CNS(=O)(=O)c2cccc3nsnc23)CC1)c1ccccc1 (stereo unspecified)	x	u	n	n
O=C(N/N=C/c1cc(Br)cc(Cl)c1O)c1ccc2c(c1)OCO2	n	2.5µM	u	n
O=C(/C=C/c1ccc(Br)cc1)N1CCN(c2cccc(C(F)(F)F)c2)CC1	n	10µM	n	n
COC(=O)Cc1c(O)ccn(CCc2c[nH]c3ccccc23)c1=O	n	n	n	n
CCCOc1ccc(C(=O)Nc2cc(-c3nc4ccccc4[nH]3)ccc2C)cc1	x	7.1µM	n	n
CC(=O)Nc1cccc(NC(=O)CSc2cn(CC(=O)N(C(C)C)C(C)C)c3ccccc23)c1	x	n	n	n
O=C(NC(=S)Nc1ccccn1)c1cc(-c2ccccc2)nc2ccccc12	n	4.5µM	2.8µM	n
O=C(NNC1=C(C(=O)C(F)(F)F)CCC1)c1ccccc1O	n	2.82µM	n	n
COC(=O)C1(Cc2cc(-c3cccc(Br)c3)no2)CCN(C(=O)OC(C)(C)C)CC1	n	10µM	n	n
CCc1ccccc1NC(=O)CCS(=O)(=O)c1cccc2nonc12	x	n	n	n
CC(C)N(Cc1ccccc1)C(=O)CN1C(=O)COc2ccc(S(=O)(=O)N3CCCCCC3)cc21	n	7.94µM	n	n
O=C(C1CCCCC1)N(Cc1cccnc1)c1nc2c(F)cc(F)cc2s1	x	u	n	n
CC(=O)N1CCCc2ccc(NC(=O)c3ccc(OC(C)C)cc3)cc21	x	n	n	n
Cc1c(C(=O)Nc2cnccn2)oc2ccccc12	n	n	n	n
Cc1ccc(C(OCC(O)CNC(C)c2ccccc2)c2ccccc2)cc1 (stereo unspecified)	n	u	u	n
COc1cc2c(cc1OC)-c1cc(Nc3ccccc3Br)nc(=O)n1CC2	8.9µM	n	n	n
COc1ccccc1CNC(=O)c1oc2ccc(S(=O)(=O)N3CCCCC3)cc2c1C	x	u	n	n
NC(=O)[C@H]1CC2(CC(c3cccc(NC(=O)COc4ccc(Cl)cc4)c3)=NO2)CN1C(=O)C(c1ccccc1)c1ccccc1 (stereo partly specified)	n	5.6µM	u	n
COc1cc(/C=N/O)ccc1OCc1ccc(C(=O)O)cc1	n	u	n	n
CCOC(=O)c1nnc(-c2ccccc2)nc1N1CCSCC1	n	n	n	n
